This is a sample that favours compounds with a hit; in the whole collection about 1.5% have one here.
USP1-UAF1 inh: inhibitors of human USP1/UAF1 deubiquitinase; recombinant USP1/UAF1, Ub-Rhodamine cleavage fluorescence; Potency, µM (highest dose often 57.1 µM), inactives show at the top dose activity change, negative = inhibition, actives largely listed as inhibitors; O94782; 390,000 tested, 0.23% active; also: potency is read from the fitted curve at half-maximal effect; nearly all actives have a fitted effect of over 60% in size
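In this screen, compounds sit with the deubiquitinase complex (1nM) for 15 min at room temperature before Ub-Rho is added at 150nM final. Fluorescence rise is then followed for 6 reads every 60 seconds.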
TrxR1 substrate: is turned over as a substrate by rat TrxR1; purified TrxR1 substrate turnover, NADPH consumption readout; Potency, µM (highest dose often 114 µM), without a hit: top-dose activity change, negative = substrate turnover; 390,000 tested, 0.01% active; AID 588456; also: potency is read from the fitted curve at half-maximal effect; nearly all actives have a fitted effect of over 50% in size
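Rat TrxR1, dispensed at 90 nM, was prereduced with 400 uM NADPH (final) for 5 min at ~22 deg C, then incubated with compound 15 min before 400 uM selenite. A first-read NADPH fluorescence drop versus no-compound background flagged substrates.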
FBPA coupling cs: coupling enzyme interference in Giardia aldolase counter-screen; coupling enzyme system counterscreen, AmpLite Red fluorescence; activity change, negative = inhibition, % at 58.2 µM, hits read low; 290,000 tested, 0.67% active; AID 2472; in the data active = activity change below about -30%
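Fluorescence at 525 nm excitation and 598 nm emission measured inhibition of the coupled detection system without aldolase. Compounds (at 57.5 uM final) were preincubated 10 min at room temperature with coupling enzyme reagent before a 20 min substrate/AmpLite Red step.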
rTrxR1 inhibitor: blocks rat thioredoxin reductase 1 | O89049 | recombinant rTrxR1, NADPH fluorescence consumption, selenite substrate | Potency, µM (series often up to 114 µM), for inactives: top-dose activity change, negative = inhibition, hits mostly inhibitors | 390,000 tested, 1% active; also: potency is read from the fitted curve at half-maximal effect; nearly all actives have a fitted effect of over 65% in size
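Rat TrxR1 (90 nM in the dispensed reagent) was pre-reduced with 400 uM NADPH for 5 min at room temperature, then incubated with compound for 15 min. After 400 uM selenite was added, NADPH fluorescence (Ex 340/Em 450 nm) was followed for 8 min.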
GALK inhibitor: inhibitors of human galactokinase. 270,000 tested, 0.007% active. Potency, µM (highest dose often 57.5 µM), for the others: at the top dose activity change, negative = inhibition, usual class: inhibitors. P51570. Purified GALK, Kinase-Glo residual ATP luminescence; also: potency is read from the fitted curve at half-maximal effect
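Compounds were pin-transferred into ATP buffer (35 uM final), then GALK plus galactose (5 nM, 100 uM final) was added. After 1 h at room temperature, Kinase-Glo Plus was added and luminescence read after 10 min.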
Starred values were filed as active, the others as inactive; ? = inconclusive; . = no result given; [ ] = remark or other dose. Unless noted, calls follow the shape of the dose curve; as a rule, active = well fitted curve in the direction sought with a large enough effect; inconclusive = small, poorly fitted or top-dose-only effect, or another doubt; inactive = no such curve, though single readings can be large; an effect the other way counts as inactive or inconclusive. % is scaled to controls: 0 for no effect and ±100 for the full control effect.

SMILES	USP1-UAF1 inh	TrxR1 substrate	FBPA coupling cs	rTrxR1 inhibitor	GALK inhibitor
Cn1ccsc1=NC(=O)c1ccc(S(C)(=O)=O)c([N+](=O)[O-])c1	-10%	-13%	.	56µM*	5%
Cc1ccc(NC(=O)COC(=O)c2ccccc2OCC(=O)N(C)C)cc1	.	2%	.	0%	.
CN1CCc2c(sc(N)c2C(N)=O)C1	?	63%	-33*	?	-1%
CCN(CC)CCC=C(c1cccs1)c1cccs1	?	13%	.	22µM*	.
Cc1cc(C)nc(SCc2cc(=O)c(OC(=O)c3ccc(S(=O)(=O)N4CCCC4)cc3)co2)n1	-4%	4%	6	16µM*	1%
Cc1ccc(C)n1-c1ccc(N(C)C)cc1	?	-11%	-30*	?	0%
Cc1cc(Oc2ccccc2)nc(C#N)n1	.	3%	.	8%	.
CN1CCN(C(=S)C(=O)Nc2ccc(Br)cc2)CC1	-7%	8%[57.1 µM]	-37*	-1%[57.1 µM]	-2%
CCN(CC)CCOC(=O)/C=C/c1ccccc1	5%	-2%	3	13%	1%
COc1cc(-c2c(-c3ccc4c(c3)OCO4)noc2-c2ccsc2)cc(OC)c1OC	.	-4%	.	-5%	.
Cc1ccc(NS(=O)(=O)c2ccccc2Cl)c2c1CC(C)(C)O2	-17%	-7%	.	0%	-3%
COC(=O)C1=C(C)N(c2ccc(Cl)c(Cl)c2)C(=O)C1	-8%	-1%	1	50µM*	-3%
Cc1cc(C)nc(SCc2cc(=O)c(OC(=O)c3ccco3)co2)n1	-17%	14%	3	21%	0%
C=CCn1c(SCC#N)nc2cc(Cl)ccc2c1=O	.	0%	.	5%	.
CCOc1ccccc1NC(=O)c1nc(SCc2ccccc2F)ncc1Cl	.	2%	.	8%	.
COC(=O)C1=C(C)NC(C)=C(C(=O)OCCCN2CCC(c3ccccc3)(c3ccccc3)CC2)[C@H]1c1cccc([N+](=O)[O-])c1	.	.	-2	.	.
CCOC(=O)OCC1OC(C#Cc2ccccc2)C=CC1OC(=O)OCC (stereo not given)	.	.	4	.	.
CC(C)CCNC(=O)c1cc2c(=O)n3ccccc3nc2s1	-10%	106%	-1	45µM*	1%
COc1cc2c(cc1OC)C(=O)C(Br)CC2 (stereo not given)	14µM*	.	.	.	.
O=C1C(Cl)=C(Nc2ccccc2)C(=O)c2ccccc21	-25%	-10%	-33*	0.63µM*	1%
N[C@@H](COC(c1cccc(F)c1)c1ccccc1OCc1ccccc1)C(=O)O (stereo not given in full)	.	.	-3	.	.
C=CC1=C2C=C(C3CC3)N(Cc3ccccc3)C=C2C(=O)C(C)(OC(=O)c2ccco2)C1=O (stereo not given)	.	.	-36*	.	.
Cc1cccc(CS(=O)(=O)c2nnc([C@H](Cc3ccccc3)NC(=O)OC(C)(C)C)o2)c1	-4%	-1%	2	0.4µM*	2%
CC(C)OC(=O)CN1C(=O)S/C(=C/c2ccc(N3CCCCC3)o2)C1=O	?	-1%	-38*	?	-3%
COc1cccc(CN2CCN(C3CSCCSC3)CC2CCO)c1 (stereo not given)	-12%	2%	-32*	6%	6%
SMILES	USP1-UAF1 inh	TrxR1 substrate	FBPA coupling cs	rTrxR1 inhibitor	GALK inhibitor
COc1ccc(C(=O)Cc2nnc(C)s2)c(OC)c1	-2%	-2%	-34*	3%	0%
Cc1ccc(NC(=O)c2cc3c([nH]c2=O)CC(c2ccccc2)CC3=O)cc1 (stereo not given)	.	24%	.	-3%	.
Cc1ccc(CCNC(=O)CS(=O)Cc2nc(-c3ccccc3C)oc2C)cc1 (stereo not given)	-7%	-8%	.	-4%	.
CS(=O)(=O)c1ccc(Sc2nc3ccccc3[nH]2)c([N+](=O)[O-])c1	-12%	-7%	0	-29%	-3%
CCN(c1ccccc1)c1cc2ccccc2c(=O)[nH]1	25µM*	176%	-34*	22%	6%
CN1CCN(C(=S)NC(=O)c2ccc(Br)cc2)CC1	-21%	0%	2	-13%	-2%
CCOC(=O)N1CCN(CCC(=O)c2ccc(Br)cc2)CC1	-16%	11%[57.1 µM]	4	1µM*	.
COc1ccc2c(c1)CCc1c(C(=O)NCCCn3ccnc3)noc1-2	-17%	2%	-8	16µM*	0%
CC(=O)c1cccc(NC(=S)NC(=O)c2ccccc2)c1	-7%	0%	1	35µM*	-2%
O=C1c2ccccc2C(=O)c2c1ccc1c(=O)n(C3CCCCC3)[nH]c21	-15%	2%	-25	26%	1%

Source: PubChem BioAssay (National Center for Advancing Translational Sciences (NCATS))
